# Reference: PubChem BioAssay (NCI)
# About 79,000 compounds went through this panel and 15% of them were active in at least one assay; those are over-represented in the sample as a whole. A number with no mark means an inactive call. The source made the active and inactive calls. No stated cut-off is given here; in the data, active means growth inhibition above about 70%; inactive means the rest.
# Columns and labels:
# [1] = NCI Yeast Anticancer Drug Screen. Data for the rad52 strain (AID 147);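 further: 0% = growth of vehicle-treated control cultures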; conditions: S. cerevisiae rad52 mutant growth inhibition, active compounds read high
# How it was run: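 Screen used a yeast mutant impaired in DNA repair. After compound exposure, growth was measured. Values reflect inhibition compared with vehicle-treated cells.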
# [2] = NCI Yeast Anticancer Drug Screen. Data for the rad50EPP+ strain (AID 151);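 further: 0% = growth of vehicle-treated control cultures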; conditions: S. cerevisiae rad50 mutant strain, active compounds read high
# How it was run: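 Exposing the rad50EPP+ strain to each compound, growth was compared with vehicle-only cultures to give inhibition.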
# [3] = NCI Yeast Anticancer Drug Screen. Data for the mgt1 strain (AID 153); conditions: S. cerevisiae mgt1 mutant growth inhibition, active compounds read high
# How it was run: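 Genetically defined yeast (mgt1) treated with compound; inhibition of growth expressed against vehicle-treated controls.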
# [4] = NCI Yeast Anticancer Drug Screen. Data for the rad50 strain (AID 155);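 further: 0% = growth of vehicle-only cultures of the same strain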; conditions: S. cerevisiae rad50 strain growth inhibition, active compounds read high
# How it was run: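 DNA repair mutant yeast, compound exposure, growth read-out; inhibition is taken relative to vehicle.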
# [5] = NCI Yeast Anticancer Drug Screen. Data for the mec2-1 strain (AID 157); conditions: S. cerevisiae mec2-1 strain, active compounds read high
# How it was run: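 Readout is yeast growth inhibition, normalised to vehicle-treated controls, in the mec2-1 strain exposed to compound.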
# [6] = NCI Yeast Anticancer Drug Screen. Data for the rad14 strain (AID 159);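 further: 0% = growth of vehicle-treated control cultures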; conditions: S. cerevisiae rad14 strain growth inhibition, active compounds read high
# How it was run: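 DNA repair-defective yeast, compound-exposed; % growth inhibition derived by comparison with vehicle-treated controls.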
# [7] = NCI Yeast Anticancer Drug Screen. Data for the sgs1 mgt1 strain (AID 161);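 further: 0% = growth of cultures given vehicle only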; conditions: S. cerevisiae sgs1 mgt1 strain, active compounds read high
# How it was run: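 Percent growth inhibition was derived by comparing compound-exposed mutant yeast with vehicle-exposed cultures. The strain carries alterations in DNA damage repair.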
# [8] = NCI Yeast Anticancer Drug Screen. Data for the cln2 rad14 strain (AID 165);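 further: 0% = growth equal to vehicle treated cultures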; conditions: S. cerevisiae cln2 rad14 strain, active compounds read high
# How it was run: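 Relative to vehicle controls, growth inhibition of compound-treated cln2 rad14 yeast was recorded.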
# [9] = NCI Yeast Anticancer Drug Screen. Data for the bub3 strain (AID 167); conditions: S. cerevisiae bub3 mutant strain, active compounds read high
# How it was run: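 In this screen, a yeast mutant lacking normal mitotic checkpoint function is challenged with compound. Relative growth versus vehicle gives the inhibition value.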
# [10] = NCI Yeast Anticancer Drug Screen. Data for the wt2 strain (AID 169);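 further: 0% = growth of vehicle-treated yeast cultures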; conditions: S. cerevisiae wt2 strain growth inhibition, active compounds read high
# How it was run: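 Values express reduction in yeast growth under compound treatment, referenced to vehicle-treated cells.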
# [11] = NCI Yeast Anticancer Drug Screen. Data for the mlh1 strain (AID 171);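 further: 0% = growth of vehicle-treated control cultures of the same strain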; conditions: S. cerevisiae mlh1 strain growth inhibition, active compounds read high
# How it was run: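 Steps: expose the defined-mutant yeast strain to compound; expose a parallel culture to vehicle; measure growth; express compound effect as inhibition relative to the vehicle culture.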
# [12] = NCI Yeast Anticancer Drug Screen. Data for the sgs1 strain (AID 173);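 further: 0% = growth of vehicle-only control cultures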; conditions: S. cerevisiae sgs1 mutant, active compounds read high
# How it was run: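 Treat defined-mutant yeast with compound; measure growth; calculate inhibition relative to vehicle-treated cells.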
# [13] = NCI Yeast Anticancer Drug Screen. Data for the mlh1 rad18 strain (AID 175); conditions: S. cerevisiae mlh1 rad18 strain growth inhibition, active compounds read high
# How it was run: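 Test agents were incubated with a yeast strain of defined genotype (DNA damage repair defect). Inhibition of growth was derived by comparison with vehicle-exposed cultures.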
# [14] = NCI Yeast Anticancer Drug Screen. Data for the rad18 strain (AID 177); conditions: S. cerevisiae rad18 mutant growth inhibition, active compounds read high
# How it was run: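 A genetically defined yeast mutant impaired in DNA damage repair was treated with test compounds, then its growth was measured against cultures receiving vehicle alone.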
# [15] = NCI Yeast Anticancer Drug Screen. Data for the wt1 strain (AID 149);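 further: 0% = growth of vehicle-treated wt1 cultures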; conditions: S. cerevisiae wt1 strain (SPY 50644) growth inhibition, active compounds read high
# How it was run: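 wt1 strain grown with compound or vehicle; inhibition taken from the growth difference.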
# [16] = NCI Yeast Anticancer Drug Screen. Data for the CLN2oe strain (AID 163);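 further: 0% = growth of vehicle-only control cultures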; conditions: S. cerevisiae CLN2oe strain, active compounds read high
# How it was run: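 Values reflect how much compound exposure reduced yeast growth, referenced to vehicle-exposed cells. Assay organism is a strain with a defined genetic change affecting cell-cycle control.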
# [17] = at 5.0 µM (retest, dose inferred, filed as 0.5)
# [18] = at 50.0 µM (retest, dose inferred, filed as 5.0)
structure (smiles),measurement,setting,value
CCC1(O)C(=O)OCc2c1cc1n(c2=O)Cc2cc3cc(Cl)ccc3nc2-1 (stereo not drawn),growth inhibition,[1]; at 1.2 µM,94% (active)
same,growth inhibition,[1]; at 3.7 µM,95% (active)
same,growth inhibition,[1]; at 11.0 µM,95% (active)
same,growth inhibition,[1]; at 33.0 µM,95% (active)
same,growth inhibition,[1]; at 100.0 µM,92% (active)
same,growth inhibition,[2]; at 1.2 µM,92% (active)
same,growth inhibition,[2]; at 3.7 µM,93% (active)
same,growth inhibition,[2]; at 11.0 µM,94% (active)
same,growth inhibition,[2]; at 33.0 µM,92% (active)
same,growth inhibition,[2]; at 100.0 µM,88% (active)
same,growth inhibition,[3]; at 1.2 µM,13%
same,growth inhibition,[3]; at 3.7 µM,19%
same,growth inhibition,[3]; at 11.0 µM,30%
same,growth inhibition,[3]; at 33.0 µM,57%
same,growth inhibition,[3]; at 100.0 µM,67%
same,growth inhibition,[4]; at 1.2 µM,96% (active)
same,growth inhibition,[4]; at 3.7 µM,94% (active)
same,growth inhibition,[4]; [17],97% (active)
same,growth inhibition,[4]; at 11.0 µM,95% (active)
same,growth inhibition,[4]; at 33.0 µM,93% (active)
same,growth inhibition,[4]; [18],92% (active)
same,growth inhibition,[4]; at 50.0 µM,93.7% (active)
same,growth inhibition,[4]; at 100.0 µM,78% (active)
same,growth inhibition,[5]; at 1.2 µM,60%
same,growth inhibition,[5]; at 3.7 µM,88% (active)
same,growth inhibition,[5]; [17],87% (active)
same,growth inhibition,[5]; at 11.0 µM,93% (active)
same,growth inhibition,[5]; at 33.0 µM,92% (active)
same,growth inhibition,[5]; [18],88% (active)
same,growth inhibition,[5]; at 50.0 µM,92.7% (active)
same,growth inhibition,[5]; at 100.0 µM,89% (active)
same,growth inhibition,[6]; at 1.2 µM,12%
same,growth inhibition,[6]; at 3.7 µM,19%
same,growth inhibition,[6]; at 11.0 µM,35%
same,growth inhibition,[6]; at 33.0 µM,59%
same,growth inhibition,[6]; at 100.0 µM,69%
same,growth inhibition,[7]; [17],62%
same,growth inhibition,[7]; [18],84% (active)
same,growth inhibition,[7]; at 50.0 µM,40.2%
same,growth inhibition,[8]; [17],24%
same,growth inhibition,[8]; [18],48%
same,growth inhibition,[8]; at 50.0 µM,45.9%
same,growth inhibition,[9]; at 1.2 µM,-6%
same,growth inhibition,[9]; at 3.7 µM,6%
same,growth inhibition,[9]; [17],-2%
same,growth inhibition,[9]; at 11.0 µM,24%
same,growth inhibition,[9]; at 33.0 µM,44%
same,growth inhibition,[9]; [18],31%
same,growth inhibition,[9]; at 50.0 µM,-5.7%
same,growth inhibition,[9]; at 100.0 µM,62%
same,growth inhibition,[10]; at 1.2 µM,4%
same,growth inhibition,[10]; at 3.7 µM,19%
same,growth inhibition,[10]; at 11.0 µM,20%
same,growth inhibition,[10]; at 33.0 µM,31%
same,growth inhibition,[10]; at 100.0 µM,47%
same,growth inhibition,[11]; at 1.2 µM,3%
same,growth inhibition,[11]; at 3.7 µM,8%
same,growth inhibition,[11]; at 11.0 µM,36%
same,growth inhibition,[11]; at 33.0 µM,65%
same,growth inhibition,[11]; at 100.0 µM,74% (active)
same,growth inhibition,[12]; at 1.2 µM,31%
same,growth inhibition,[12]; at 3.7 µM,46%
same,growth inhibition,[12]; at 11.0 µM,69%
same,growth inhibition,[12]; at 33.0 µM,83% (active)
same,growth inhibition,[12]; at 100.0 µM,80% (active)
same,growth inhibition,[13]; [17],45%
same,growth inhibition,[13]; [18],60%
same,growth inhibition,[13]; at 50.0 µM,52.5%
same,growth inhibition,[14]; at 1.2 µM,14%
same,growth inhibition,[14]; at 3.7 µM,14%
same,growth inhibition,[14]; at 11.0 µM,34%
same,growth inhibition,[14]; at 33.0 µM,64%
same,growth inhibition,[14]; at 100.0 µM,71% (active)
COc1cc(O)c2c(O)c3c(c4c2c1[C@]1(C4)C(C)=CCCC1(C)C)[C@H](O)[C@@]1(O)CC(=O)C(C(N)=O)=C(O)[C@@]1(O)C3=O,growth inhibition,[15]; at 1.2 µM,-16%
same,growth inhibition,[15]; at 3.7 µM,56%
same,growth inhibition,[15]; at 11.0 µM,98% (active)
same,growth inhibition,[15]; at 33.0 µM,97% (active)
same,growth inhibition,[15]; at 100.0 µM,93% (active)
same,growth inhibition,[2]; at 1.2 µM,-52%
same,growth inhibition,[2]; at 3.7 µM,60%
same,growth inhibition,[2]; at 11.0 µM,97% (active)
same,growth inhibition,[2]; at 33.0 µM,96% (active)
same,growth inhibition,[2]; at 100.0 µM,89% (active)
same,growth inhibition,[3]; at 1.2 µM,-16%
same,growth inhibition,[3]; at 3.7 µM,94% (active)
same,growth inhibition,[3]; at 11.0 µM,99% (active)
same,growth inhibition,[3]; at 33.0 µM,98% (active)
same,growth inhibition,[3]; at 100.0 µM,93% (active)
same,growth inhibition,[4]; at 1.2 µM,-37%
same,growth inhibition,[4]; at 3.7 µM,87% (active)
same,growth inhibition,[4]; [17],2%
same,growth inhibition,[4]; at 11.0 µM,97% (active)
same,growth inhibition,[4]; at 33.0 µM,96% (active)
same,growth inhibition,[4]; [18],97% (active)
same,growth inhibition,[4]; at 50.0 µM,97% (active)
same,growth inhibition,[4]; at 100.0 µM,92% (active)
same,growth inhibition,[5]; at 1.2 µM,-36%
same,growth inhibition,[5]; at 3.7 µM,87% (active)
same,growth inhibition,[5]; [17],83% (active)
same,growth inhibition,[5]; at 11.0 µM,98% (active)
same,growth inhibition,[5]; at 33.0 µM,98% (active)
same,growth inhibition,[5]; [18],98% (active)
same,growth inhibition,[5]; at 50.0 µM,98.7% (active)
same,growth inhibition,[5]; at 100.0 µM,94% (active)
same,growth inhibition,[6]; at 1.2 µM,-57%
same,growth inhibition,[6]; at 3.7 µM,50%
same,growth inhibition,[6]; at 11.0 µM,97% (active)
same,growth inhibition,[6]; at 33.0 µM,97% (active)
same,growth inhibition,[6]; at 100.0 µM,93% (active)
same,growth inhibition,[7]; [17],21%
same,growth inhibition,[7]; [18],98% (active)
same,growth inhibition,[7]; at 50.0 µM,98.7% (active)
same,growth inhibition,[16]; at 1.2 µM,-6%
same,growth inhibition,[16]; at 3.7 µM,94% (active)
same,growth inhibition,[16]; at 11.0 µM,98% (active)
same,growth inhibition,[16]; at 33.0 µM,97% (active)
same,growth inhibition,[16]; at 100.0 µM,93% (active)
same,growth inhibition,[9]; at 1.2 µM,-1%
same,growth inhibition,[9]; at 3.7 µM,77% (active)
same,growth inhibition,[9]; [17],-7%
same,growth inhibition,[9]; at 11.0 µM,98% (active)
same,growth inhibition,[9]; at 33.0 µM,97% (active)
same,growth inhibition,[9]; [18],98% (active)
same,growth inhibition,[9]; at 50.0 µM,98.2% (active)
same,growth inhibition,[9]; at 100.0 µM,94% (active)
same,growth inhibition,[10]; at 1.2 µM,-30%
same,growth inhibition,[10]; at 3.7 µM,-16%
same,growth inhibition,[10]; at 11.0 µM,97% (active)
same,growth inhibition,[10]; at 33.0 µM,96% (active)
same,growth inhibition,[10]; at 100.0 µM,95% (active)
same,growth inhibition,[11]; at 1.2 µM,-21%
same,growth inhibition,[11]; at 3.7 µM,67%
same,growth inhibition,[11]; at 11.0 µM,97% (active)
